# Data from PubChem BioAssay.
# Tested on: Rat fibroblasts (CREF)
# Assay: Peg3 promoter luciferase inhibitors, potency, dose response, cell-based, HeLa, CREF/GAPDH counter-screen panel (AID 624167)
# Conditions: CREF/GAPDH counter-screens; run 1, dose range 1, at 100 µM (top of the series); in the data active = activity above about 50%; inactive = the rest
row,SMILES,inhibition [%]
1,COc1cc(SC)ccc1C(=O)Nc1nc2ccccc2[nH]1,96.9
2,CCCCCCCn1c(=N)n(CC(=O)c2ccco2)c2ccccc21,95.9
3,CN(C)c1ccc(Nc2nc(N)c3ccccc3n2)cc1,97.2
4,CC1CCN(c2ccc(-c3cccc(NC(=O)C(F)(F)F)c3)nn2)CC1,99.2
5,CC1CCCN(c2ncnc3c2cnn3-c2ccc(Cl)cc2)C1 (stereo not drawn),94
6,O=C(/C=C\Nc1ccc2c(c1)OCO2)c1ccccn1,98.9
7,CCCn1c(C)cc(C(=O)CN2C(=O)c3ccccc3S2(=O)=O)c1C,91.2

# Tested on: Rat fibroblasts (CREF)
# Assay: as above
# Conditions: CREF/GAPDH counter-screens; run 2, dose range 1, at 100 µM (top of the series)
row,SMILES,inhibition [%]
1,CCSc1nc2ccccc2n1C(=O)/C=C\c1ccc(OC)c(OC)c1,91.8
2,OCCNc1c2ccccc2nc2ccccc12,94.8
3,Fc1ccc(-c2nnc(NC3=NCCCCC3)o2)cc1,94
4,COc1cccc(OC)c1C(=O)Nc1cc(C)nn1-c1nc2ccccc2[nH]1,12.6
5,Nc1ccc(-c2nc3ccc(C(=O)O)cc3s2)cc1,90.5
6,CC(=O)N1CCCC(c2cc(C(=O)Nc3ccccc3)no2)C1 (stereo not drawn),92
7,CN(C(=O)COC(=O)/C=C/c1cccc([N+](=O)[O-])c1)C1CCS(=O)(=O)C1 (stereo not drawn),36.6
8,CCCCC(=O)NC(c1ccc(OC)cc1)c1ccc2cccnc2c1O (stereo not drawn),28.7
9,COCCn1c(C)cc(C(=O)CSc2nnc(C)s2)c1C,90.7
10,Cc1ccc(-c2cc3c(nn2)-c2ccccc2C3=O)cc1,94.8
11,Cc1ccccc1OCC(=O)Nc1cccc(C(=O)O)c1,68.4
12,COc1ccc(C(=O)Nc2nc3ccccc3s2)c(OC)c1,97.7
13,CC(=O)Nc1ccc(NC(=O)c2nc(S(=O)(=O)Cc3cccc(C)c3)ncc2Cl)cc1,100
14,C=C1CC(COc2ccc3c(C)c(Cl)c(=O)oc3c2)(c2ccccc2)OC1=O (stereo not drawn),98
15,COc1cc(SC)ccc1C(=O)Nc1ncc(C)s1,97.3
16,CCN(CCO)c1ccc(N=Nc2cc(C)[nH]n2)cc1,98.6
17,Cc1ccc(-c2nc(-c3ccccn3)no2)cc1,99.7
18,CS(=O)(=O)Nc1cccc(NC(=O)C2Cc3c(-c4cccc(F)c4)ccnc3O2)c1 (stereo not drawn),29
19,COc1ccc(-c2nc(-c3ccccn3)no2)cc1,99.4
20,C(=Cc1cnc2ccccc2n1)c1ccc2c(c1)OCO2,95.7

row,SMILES,inhibition [%]
1,Brc1ccc(N/N=C(/N=Nc2nn[nH]n2)c2ccccc2)cc1,70
2,Cc1csc(NC(=O)c2cn3ccccc3n2)n1,99.8
3,CCOc1ccc2c(ccc(/C=C/c3cc(C)c4cccnc4c3O)[n+]2C)c1,98.5
4,CCOC(=O)Cc1csc(NC(=S)NC(=O)c2ccc(Cl)cc2)n1,86.8
5,COc1ccccc1C(=O)Nc1nc2ccccc2[nH]1,99.5
6,CCOc1ccc(OCc2cccc(C(=O)O)c2)cc1,97.5
7,O=C(Nc1cccc(C(=O)O)c1)Nc1ccc2c(c1)OCO2,85.5
8,CC(=O)CSc1ccc(-c2nc3cc(C)c(C)cc3[nH]2)cn1,95.4
9,C/C(=N\NC(=O)c1cc(C2CC2)nc2ccccc12)c1ccc(O)cc1O,65.1
10,CCCCCCCNC(=O)C1(CC2CC(c3cccc(Br)c3)=NO2)CCNCC1 (stereo not drawn),99.2
11,CC(=O)NC(c1ccc(N(C)C)cc1)c1cc(Cl)c2cccnc2c1O (stereo not drawn),94.6
12,O=C(CNC(=O)C(c1ccccc1)c1ccccc1)N/N=C/c1ccc(O)cc1O,35.6
13,CCn1nc(C)cc1-c1nnc(Sc2ncc([N+](=O)[O-])s2)n1C,98.8
14,COc1cc(SC)ccc1C(=O)Nc1nc2ccccc2[nH]1,97.9
15,CCCCCCCn1c(=N)n(CC(=O)c2ccco2)c2ccccc21,98
16,CN(C)c1ccc(Nc2nc(N)c3ccccc3n2)cc1,98
17,CC1CCN(c2ccc(-c3cccc(NC(=O)C(F)(F)F)c3)nn2)CC1,99.5
18,CC1CCCN(c2ncnc3c2cnn3-c2ccc(Cl)cc2)C1 (stereo not drawn),96.6
19,O=C(/C=C\Nc1ccc2c(c1)OCO2)c1ccccn1,97.2
20,CCCn1c(C)cc(C(=O)CN2C(=O)c3ccccc3S2(=O)=O)c1C,92.1

# Biological target: Tumor necrosis factor receptor superfamily member 10B (Homo sapiens) (UniProt O14763)
# Assay: caspase-8 TRAIL sensitization, hit retest, confirmation, cell-based, NB7+caspase-8, with/without TRAIL, luminescence panel (AID 651596)
# Conditions: NB7 neuroblastoma + caspase-8, TRAIL sensitization, luminescence viability, with TRAIL, mean of runs, at 10 µM, stronger effect = higher value
# Chain of Tumor necrosis factor receptor superfamily member 10B (Homo sapiens) (O14763 whole entry, looked up): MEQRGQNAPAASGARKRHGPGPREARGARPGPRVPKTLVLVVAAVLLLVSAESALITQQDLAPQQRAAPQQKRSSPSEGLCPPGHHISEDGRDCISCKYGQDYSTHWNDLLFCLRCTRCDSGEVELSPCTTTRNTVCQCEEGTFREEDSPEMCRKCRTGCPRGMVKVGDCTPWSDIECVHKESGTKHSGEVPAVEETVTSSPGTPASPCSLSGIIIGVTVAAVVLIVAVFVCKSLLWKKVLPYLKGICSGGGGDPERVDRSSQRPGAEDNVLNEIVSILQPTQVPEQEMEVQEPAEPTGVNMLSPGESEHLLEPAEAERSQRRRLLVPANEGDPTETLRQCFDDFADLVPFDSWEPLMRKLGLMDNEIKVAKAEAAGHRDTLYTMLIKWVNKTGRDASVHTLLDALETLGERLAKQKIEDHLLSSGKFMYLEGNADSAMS
row,SMILES,activity [%]
1,Fc1ccc(-c2nnc(NC3=NCCCCC3)o2)cc1,76
2,COCCn1c(C)cc(C(=O)CSc2nnc(C)s2)c1C,53.5
3,CC(=O)Nc1ccc(NC(=O)c2nc(S(=O)(=O)Cc3cccc(C)c3)ncc2Cl)cc1,56.4
4,C=C1CC(COc2ccc3c(C)c(Cl)c(=O)oc3c2)(c2ccccc2)OC1=O (stereo not drawn),97.8
5,Cc1ccc(-c2nc(-c3ccccn3)no2)cc1,96.8
6,CS(=O)(=O)Nc1cccc(NC(=O)C2Cc3c(-c4cccc(F)c4)ccnc3O2)c1 (stereo not drawn),75.5
7,COc1ccc(-c2nc(-c3ccccn3)no2)cc1,96.7
8,C(=Cc1cnc2ccccc2n1)c1ccc2c(c1)OCO2,92.9
9,Cc1csc(NC(=O)c2cn3ccccc3n2)n1,89.6
10,CCOC(=O)Cc1csc(NC(=S)NC(=O)c2ccc(Cl)cc2)n1,65.1
11,CC(=O)CSc1ccc(-c2nc3cc(C)c(C)cc3[nH]2)cn1,89.6
12,CCCCCCCNC(=O)C1(CC2CC(c3cccc(Br)c3)=NO2)CCNCC1 (stereo not drawn),60.5
13,COc1cc(SC)ccc1C(=O)Nc1nc2ccccc2[nH]1,99
14,CN(C)c1ccc(Nc2nc(N)c3ccccc3n2)cc1,95.9
15,CC1CCN(c2ccc(-c3cccc(NC(=O)C(F)(F)F)c3)nn2)CC1,97.5
16,CCCn1c(C)cc(C(=O)CN2C(=O)c3ccccc3S2(=O)=O)c1C,60.1
